The values that follow come from PubChem BioAssay (NCI).

Holding throughout (assay): NCI-60 one-dose screen, 48 h (100 = growth as untreated, 0 = no growth, -100 = all killed)
What all share (details): 10 µM unless noted

Assay [1] has as its system HCT-15 colon.
For assay [2], the system named is HT29 colon.
Assay [3] has as its system SNB-75 CNS.
For assay [4], the system named is SNB-19 CNS.
For assay [5], the system named is U251 CNS.
The test system of assay [6] is PC-3 prostate.
For assay [7], the system named is SK-MEL-5 melanoma.
For assay [8], the system named is UACC-62 melanoma.
The subject of assay [9] is LOX IMVI melanoma.
For assay [10], the system named is SK-MEL-28 melanoma.

Compounds without any hit were thinned out: in the full panel of roughly 83,000, 20% have a hit.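 Single-concentration screen, 48 h exposure, 96-well plates. Endpoint: percent growth. Below 10 = active.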 A number with no mark means an inactive call. Active and inactive are the calls of the source.

On to `O=c1c2ccccc2nc(COc2ccccc2)n1/N=C/C=C/c1ccccc1`, for which the growth is 76.9% in assay [1]; 98.1% in [2]; 83.4% in assay [3]; 82.9% in assay [4]; 98.4% in assay [5]; 89.6% in assay [6]. Also, the growth was 99.3% in assay [7], 94.5% in assay [8], 72.1% in assay [9] and 94.3% in assay [10].

Take `CN1CCN(c2ccc(C(=O)Nc3cccc(-c4cn(-c5ccc(S(N)(=O)=O)cc5)nn4)c3)cc2C(F)(F)F)CC1`: the growth in assay [1] was 41.1%; in [2], 16.7%; in assay [3], 64.9%; in [4], 86.6%; in assay [5] it was 59.6%; in [6], 69.8%. Moreover, the growth in assay [7] was 90.6%; in assay [8], 82.7%; in assay [9], 23.1%; in assay [10], 72.7%.

As for `Cc1cc(=O)n2nc(-c3c[nH]c4ccccc34)sc2n1`, the growth in assay [1] is 93.5%; in [2], 107%; in [3], 99.8%; in assay [4], 97.3%; in [5] it was 94.2%; in assay [6] it was 98.3%. Also, the growth is 98.5% in [7], 92% in assay [8], 95.7% in assay [9] and 96.5% in assay [10].

Turning to `C=CCn1c(SCC(=O)Nc2cccc(C(=O)/C=C/c3ccc(Br)cc3)c2)nc2ccccc2c1=O`, the growth in assay [1] was 76.3%; in [2] it was 83.9%; in assay [3], 61.8%; in assay [4], 76.8%; in [5], 74.6%; in [6] it was 79.4%. In addition, the growth was 98.4% in [7], 73.4% in assay [8], 74.8% in assay [9] and 98.2% in assay [10].

Regarding `CCN1C(=O)N(CC)C2SC(N/N=C/c3ccc(OC)cc3)=NC21` (stereo not given), the growth in assay [1] was 12%; in assay [2], 15.1%; in assay [3] it was 27.3%; in assay [4], 23%; in [5], 24.5%; in assay [6], 28.9%. In addition, the growth in assay [7] is -0.548% (active); in assay [8], 38.4%; in [9], 3.58% (active); in assay [10], 60.2%.

Turning to `C#C[C@]1(O)CC[C@H]2[C@@H]3CC=C4c5sc(C6CC6)nc5CC[C@]4(C)[C@H]3CC[C@@]21C`, the growth in assay [1] is 50.4%; in [2], 70.2%; in [3], 94.8%; in [4], 90%; in assay [5] it was 66.3%; in assay [6], 67.2%. Moreover, the growth in [7] was 93.5%; in assay [8] it was 67.7%; in [9] it was 62.6%; in [10], 69.3%.

Regarding `O=C(C[n+]1ccnc2ccccc21)c1ccc(O)c(O)c1`, the growth in assay [1] is 12.8%; in [2], 18.3%; in [3], 98.2%; in [4] it was 80.8%; in assay [5] it was 63.8%; in assay [6], 44.7%. Further, the growth in assay [7] was 81.6%; in assay [8], 54.6%; in [9], 8.68% (active); in assay [10], 63.3%.

For the compound `C#CCOc1ccc(C(Nc2ccc(OC)cc2)c2nnnn2C2CCCCC2)cc1` (stereo not given), the growth in assay [1] was 97.1%; in [2], 101%; in assay [3], 92.6%; in assay [4], 93.3%; in assay [5], 89.9%; in [6] it was 93.8%. The growth was 100% in assay [7], 73.4% in assay [8], 89.2% in assay [9] and 109% in assay [10].

Turning to `CCOC(=O)c1c(NCC(=O)Nc2ccc(Br)cc2)sc2c1CCCC2`, the growth in [1] is -14.2% (active); in assay [2], 25.7%; in assay [3], 46.2%; in [4], 56.7%; in assay [5], -6.08% (active); in [6], 55%. Moreover, the growth in assay [7] was 39.8%; in assay [8], 46.9%; in [9] it was 4.11% (active); in [10] it was 67.6%.

On to `CCN1C(=O)N(CC)C2SC(N/N=C/C=C/c3ccccc3OC)=NC21` (stereo not given), for which the growth is 13.7% in assay [1]; 6.38% (active) in [2]; 18.8% in [3]; 25.5% in assay [4]; 18.1% in assay [5]; 26.7% in assay [6]. The growth is 13.2% in assay [7], 37.1% in assay [8], 5.74% (active) in assay [9] and 60.2% in assay [10].

As to `CC(=O)C1=NN(c2ccc(Cl)cc2)C(=O)CN1C`, the growth in assay [1] is 100%; in [2], 102%; in assay [3], 106%; in assay [4], 103%; in assay [5], 97.6%; in assay [6], 98.1%. Also, the growth in assay [7] is 102%; in assay [8], 97.7%; in assay [9], 98.3%; in [10] it was 102%.

Turning to `CN1CCN(c2ccc3c(c2)nc(NNC(=O)c2ccncn2)c2cccn23)CC1`, the growth in assay [1] is 25.1%; in assay [2], 32.7%; in [3] it was 61.9%; in [4], 35.1%; in assay [5], 34%; in assay [6], 46.5%. Also, the growth is 13.7% in assay [7], 22.2% in assay [8], 11.4% in [9] and 28.3% in assay [10].

Regarding `CC[C@H](C)[C@H]1NC(=O)[C@@H]([C@H](O)C(C)C)NC(=O)[C@@H](C)N(C)C(=O)[C@H](C)N(C)C(=O)[C@H](CC(C)C)NC(=O)[C@H](CC(C)C)N(C)C(=O)[C@H](C)N(C)C1=O`, the growth is 1.74% (active) in assay [1]; 3.09% (active) in assay [2]; 11.2% in assay [3]; 5.15% (active) in [4]; 1.21% (active) in assay [5]; 5.5% (active) in assay [6]. For the same compound, the growth in assay [7] is -12.4% (active); in assay [8], -3.83% (active); in assay [9], -1.35% (active); in assay [10], -9.11% (active).

Regarding `CCOC(=O)c1nn(-c2ccccc2)c(=O)c2c(N)c(C#N)c(-c3cccs3)cc12`, the growth in assay [1] is 87.6%; in assay [2], 61.9%; in [3] it was -8.81% (active); in [4], 70.5%; in assay [5] it was 77.3%; in assay [6], 79.9%. The growth in assay [7] was 96.4%; in [8], 85.8%; in [9], 73%; in assay [10] it was 99.9%.
